Our source for the composite z-score and z-score values is PubChem BioAssay.

Each structure is given as a SMILES string. Calls of active or inactive are those of the source.

Test [1] concerns Plasmodium falciparum Sir2 (PF13_0152, Sir2A). Briefly: Plasmodium falciparum Sir2A binding compounds – biochemical, small-molecule microarray, 635 nm fluorescence, primary screen (AID 1098).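 Note: score merges spot fluorescence intensity with its signal-to-noise ratio.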 The conditions noted are these: fluorescence 635 nm, higher = more signal.
Test [2] is described as follows: probe aDKK1 binding to arrayed compounds – biochemical, biotinylated probe, 635/667 nm fluorescence, primary screen (AID 1099).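 Note: score merges 667nm spot fluorescence with signal to noise across triplicate slides.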 The conditions noted are these: small-molecule microarray, higher = more signal.
Test [3] can be described thus: probe aCHRDL2 binding to arrayed compounds – biochemical, biotinylated probe, 635/667 nm fluorescence, primary screen (AID 1100). The following applies: small-molecule microarray, higher = more signal.
Test [4] is described as follows: change in splice reporter luminescence, either direction, cell-based, HEK293, spliceosome inhibition project, primary screen (AID 1101).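 Note: HEK293 cells carrying a splicing-competent luciferase reporter gene; test concentration not given here.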 The conditions noted are these: HEK293 splicing luciferase reporter, 24 h, higher = more signal, called active from +8 up or from −8 down. In general terms: In a reporter assay the amount or activity of a reporter protein is the signal.

Test [5] deals with Fibroblast growth factor 10 (Homo sapiens) (UniProt O15520). Briefly: compounds binding fibroblast growth factor 10 – biochemical, small-molecule microarray, 635 nm fluorescence, primary screen (AID 1102). The conditions noted are these: FGF10 binding, fluorescence 635 nm, higher = more signal.
Chain of Fibroblast growth factor 10 (Homo sapiens) (O15520 whole entry, looked up): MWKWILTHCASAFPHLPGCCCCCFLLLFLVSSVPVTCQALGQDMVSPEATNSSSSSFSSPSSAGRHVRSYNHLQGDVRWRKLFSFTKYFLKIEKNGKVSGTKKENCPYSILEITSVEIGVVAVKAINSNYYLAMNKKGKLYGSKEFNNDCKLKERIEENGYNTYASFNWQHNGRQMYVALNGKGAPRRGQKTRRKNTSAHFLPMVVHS
Test [6] relates to glycogen synthase kinase-3 (GSK3A per assay name; protocol says GSK3B). The test is described as follows: compounds binding glycogen synthase kinase-3 – biochemical, small-molecule microarray, 635 nm fluorescence, GSK3A, primary screen (AID 1103). Note: the record names both GSK3A and GSK3B. The conditions noted are these: fluorescence 635 nm, higher = more signal.
The target in test [7] is Epidermal growth factor receptor (Homo sapiens) (UniProt P00533). The test is described as follows: compounds binding epidermal growth factor receptor – biochemical, small-molecule microarray, 635 nm fluorescence, primary screen (AID 1104).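 Note: score merges 667 nm emission intensity with spot signal to noise over triplicate slides.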 The conditions noted are these: EGFR binding, higher = more signal.
Chain of Epidermal growth factor receptor (Homo sapiens) (P00533 whole entry, looked up): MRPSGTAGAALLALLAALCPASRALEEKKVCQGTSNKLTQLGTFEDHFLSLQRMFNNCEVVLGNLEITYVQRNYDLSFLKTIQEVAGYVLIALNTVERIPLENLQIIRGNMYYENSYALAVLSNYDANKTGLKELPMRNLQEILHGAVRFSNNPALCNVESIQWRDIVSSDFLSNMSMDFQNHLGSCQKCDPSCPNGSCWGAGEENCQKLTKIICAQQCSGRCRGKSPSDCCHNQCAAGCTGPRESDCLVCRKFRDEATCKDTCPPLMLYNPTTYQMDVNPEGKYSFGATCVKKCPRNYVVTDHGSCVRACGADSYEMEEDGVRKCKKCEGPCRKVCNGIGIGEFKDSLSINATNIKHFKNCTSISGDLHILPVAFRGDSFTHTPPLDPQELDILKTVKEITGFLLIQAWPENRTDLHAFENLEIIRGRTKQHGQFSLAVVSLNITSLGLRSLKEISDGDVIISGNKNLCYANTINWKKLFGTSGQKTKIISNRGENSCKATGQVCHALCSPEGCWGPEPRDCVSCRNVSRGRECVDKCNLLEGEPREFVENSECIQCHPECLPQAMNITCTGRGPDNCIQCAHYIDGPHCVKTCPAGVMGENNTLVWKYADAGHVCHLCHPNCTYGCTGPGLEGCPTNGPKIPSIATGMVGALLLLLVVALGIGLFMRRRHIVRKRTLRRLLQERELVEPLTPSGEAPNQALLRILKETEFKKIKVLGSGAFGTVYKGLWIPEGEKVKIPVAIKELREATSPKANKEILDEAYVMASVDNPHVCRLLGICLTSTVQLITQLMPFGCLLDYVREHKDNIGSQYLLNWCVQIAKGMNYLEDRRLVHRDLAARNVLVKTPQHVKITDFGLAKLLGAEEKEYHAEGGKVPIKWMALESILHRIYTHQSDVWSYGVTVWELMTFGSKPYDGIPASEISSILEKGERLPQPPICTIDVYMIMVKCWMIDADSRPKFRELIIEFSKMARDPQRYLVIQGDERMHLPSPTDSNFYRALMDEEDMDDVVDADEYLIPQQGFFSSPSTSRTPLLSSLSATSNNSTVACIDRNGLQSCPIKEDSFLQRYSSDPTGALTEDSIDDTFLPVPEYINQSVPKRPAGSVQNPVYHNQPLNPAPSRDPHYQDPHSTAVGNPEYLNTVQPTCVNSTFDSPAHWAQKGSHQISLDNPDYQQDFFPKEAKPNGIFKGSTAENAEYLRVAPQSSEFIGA
Test [8] deals with Follistatin-related protein 3 (Homo sapiens) (UniProt O95633). Briefly: compounds binding follistatin-related protein 3 – biochemical, small-molecule microarray, 635 nm fluorescence, primary screen (AID 1105).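 Note: score merges emission near 667 nm and signal to noise per printed spot across three slides.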 The conditions noted are these: FSTL3 binding, higher = more signal.
Chain of Follistatin-related protein 3 (Homo sapiens) (O95633 whole entry, looked up): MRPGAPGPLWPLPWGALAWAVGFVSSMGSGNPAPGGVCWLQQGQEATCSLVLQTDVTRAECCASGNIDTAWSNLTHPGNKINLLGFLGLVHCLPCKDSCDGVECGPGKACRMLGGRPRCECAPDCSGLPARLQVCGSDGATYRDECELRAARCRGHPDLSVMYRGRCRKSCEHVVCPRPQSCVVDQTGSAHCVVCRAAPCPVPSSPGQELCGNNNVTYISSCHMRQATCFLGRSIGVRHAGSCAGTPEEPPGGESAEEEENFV
Test [9] deals with Dickkopf-related protein 1 (Homo sapiens) (UniProt O94907). The test is described as follows: small molecules binding DKK1 protein – biochemical, small-molecule microarray, 635 nm fluorescence scan, primary screen (AID 1106).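 Note: score merges emission near 667 nm with signal to noise over three replicate slides.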 The following applies: higher = more signal.
Chain of Dickkopf-related protein 1 (Homo sapiens) (O94907 whole entry, looked up): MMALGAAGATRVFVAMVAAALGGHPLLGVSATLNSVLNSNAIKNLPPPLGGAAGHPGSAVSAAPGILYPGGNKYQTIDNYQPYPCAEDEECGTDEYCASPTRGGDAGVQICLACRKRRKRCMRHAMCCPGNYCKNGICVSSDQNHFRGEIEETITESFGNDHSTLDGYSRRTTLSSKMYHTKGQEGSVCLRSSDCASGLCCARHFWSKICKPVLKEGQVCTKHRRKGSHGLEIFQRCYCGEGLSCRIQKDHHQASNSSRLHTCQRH
The subject of test [10] is Inhibin beta A chain (activin A). Briefly: small molecules binding activin A – biochemical, small-molecule microarray, 635 nm fluorescence scan, primary screen (AID 1107).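 Note: mouse activin A protein probed at 4.33 µg/mL on printed slides; score merges bound-protein fluorescence near 667 nm with spot signal-to-noise.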 The conditions noted are these: INHBA, higher = more signal.
Test [11] relates to Human papillomavirus type 1a protein E7 (residues 44-93). Briefly: small molecules binding HPV E7 44-93 – biochemical, small-molecule microarray, residues 44-93, 635 nm fluorescence, primary screen (AID 1108).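 Note: E7 fragment applied at 1 µg/mL in TBST for 1 h at 4 C; score combines spot fluorescence with its signal to noise ratio.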 The conditions noted are these: fluorescence 635 nm, higher = more signal.
Test [12] can be described thus: hepatitis C replication reporter changes, two-sided – Huh7 cells, luciferase reporter, HCV replication inhibitor project, primary screen (AID 1109).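 Note: huh7 hepatoma cells harbouring a luciferase neomycin HCV replicon reporter; luciferase luminescence as measure of HCV replicon replication; test concentration not given here.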 The following applies: Huh7 HCV replicon luciferase reporter, 48 h; higher = more signal.
For test [13], the target named is Left-right determination factor 2 (Homo sapiens) (UniProt O00292). The test is described as follows: small molecules binding LEFTY2 protein – biochemical, small-molecule microarray, 635 nm fluorescence scan, primary screen (AID 1110). The conditions noted are these: higher = more signal.
Chain of Left-right determination factor 2 (Homo sapiens) (O00292 whole entry, looked up): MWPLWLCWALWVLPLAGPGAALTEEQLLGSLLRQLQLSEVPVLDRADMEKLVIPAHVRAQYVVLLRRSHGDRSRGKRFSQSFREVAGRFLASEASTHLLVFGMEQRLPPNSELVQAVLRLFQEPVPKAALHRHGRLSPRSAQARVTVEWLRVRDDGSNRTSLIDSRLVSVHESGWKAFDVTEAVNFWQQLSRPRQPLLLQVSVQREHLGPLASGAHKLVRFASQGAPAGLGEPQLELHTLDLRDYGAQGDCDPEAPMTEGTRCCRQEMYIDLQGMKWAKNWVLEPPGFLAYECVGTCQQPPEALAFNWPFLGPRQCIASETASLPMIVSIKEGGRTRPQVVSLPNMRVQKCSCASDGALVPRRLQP
The target in test [14] is Calmodulin-1 (Homo sapiens) (UniProt P0DP23). The test is described as follows: small molecules binding calmodulin-1 with EGTA – biochemical, small-molecule microarray, Cy5-labelled CALM1, profiling panel (AID 1111).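 Note: labelled calmodulin applied in Tris saline Tween buffer holding calcium plus EGTA and DTT.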 The following applies: Cy5-CALM1 binding fluorescence, higher = more signal.
Test [15] has the same target. The test is described as follows: small molecules binding Ca-loaded calmodulin-1 – biochemical, small-molecule microarray, Cy5-labelled CALM1, plus calcium, artefact control for SMM control-protein annotation, profiling panel (AID 1112).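 Note: score merges spot fluorescence with signal to noise from triplicate slides.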 The following applies: Cy5-CALM1 binding fluorescence, higher = more signal.
A short description of test [16]: probe aWnt5a binding to arrayed compounds – biochemical, biotinylated probe, 635/667 nm fluorescence, primary screen (AID 1113).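 Note: score merges 667 nm fluorescence intensity with signal-to-noise per printed feature.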 The following applies: small-molecule microarray, higher = more signal.
The nature of test [17]: probe aShh binding to arrayed compounds – biochemical, biotinylated probe, 635/667 nm fluorescence, primary screen (AID 1114).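 Note: probe is biotin-labelled aShh protein from a stem cell growth factor screen; measures binding of labelled protein to compounds printed on the slide; score merges feature fluorescence at 667 nm with signal-to-noise.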 The following applies: small-molecule microarray, higher = more signal.
Test [18] can be described thus: probe aNog binding to arrayed compounds – biochemical, biotinylated probe, 635/667 nm fluorescence, primary screen (AID 1115).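 Note: probe is biotinylated aNog protein used at 0.15 µg/mL for 1 h at 4 C; z-score combines 667 nm fluorescence of each spot with its signal to noise.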 The conditions noted are these: small-molecule microarray, higher = more signal.
In test [19] the target is Torsin-1A-interacting protein 1 (Homo sapiens) (UniProt Q5JTV8). Briefly: compound microarray binding of lysate hLAP1 – cell lysate, small-molecule microarray, COS7 lysate, 635/667 nm fluorescence, primary screen (AID 1116). The following applies: 635 nm fluorescence, higher = more signal.
Chain of Torsin-1A-interacting protein 1 (Homo sapiens) (Q5JTV8 whole entry, looked up): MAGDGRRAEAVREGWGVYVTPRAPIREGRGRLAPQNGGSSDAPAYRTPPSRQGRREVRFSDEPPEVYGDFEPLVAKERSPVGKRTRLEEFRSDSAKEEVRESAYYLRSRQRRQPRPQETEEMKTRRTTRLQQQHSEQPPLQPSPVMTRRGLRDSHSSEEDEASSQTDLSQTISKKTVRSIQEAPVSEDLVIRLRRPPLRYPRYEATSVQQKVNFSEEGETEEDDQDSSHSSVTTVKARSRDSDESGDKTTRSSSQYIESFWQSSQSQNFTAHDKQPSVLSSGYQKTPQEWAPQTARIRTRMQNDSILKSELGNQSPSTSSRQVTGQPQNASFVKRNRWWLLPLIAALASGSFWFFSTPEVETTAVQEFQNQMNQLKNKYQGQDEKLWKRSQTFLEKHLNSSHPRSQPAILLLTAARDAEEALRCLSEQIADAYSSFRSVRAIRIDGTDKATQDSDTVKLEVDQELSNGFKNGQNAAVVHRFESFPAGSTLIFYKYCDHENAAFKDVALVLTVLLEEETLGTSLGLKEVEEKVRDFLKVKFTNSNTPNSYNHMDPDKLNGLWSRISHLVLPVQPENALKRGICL
The target in test [20] is Alpha-bungarotoxin (Bungarus multicinctus) (UniProt P60615). Briefly: compounds binding labelled alpha-BTX control protein – biochemical, small-molecule microarray, Alexa647 label, 635/667 nm fluorescence, artefact control for SMM control protein annotation, profiling panel (AID 1117). The conditions noted are these: alpha-BTX-A647 binding fluorescence, higher = more signal.
Chain of Alpha-bungarotoxin (Bungarus multicinctus) (P60615 whole entry, looked up): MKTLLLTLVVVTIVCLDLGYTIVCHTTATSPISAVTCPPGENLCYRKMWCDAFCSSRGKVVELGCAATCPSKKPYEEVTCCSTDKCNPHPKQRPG

On to `COc1cc2c(cc1OC)CN(C(=O)[C@@H]1[C@H]3C(=O)O[C@H](c4ccccc4)[C@H](c4ccccc4)N3[C@H](c3ccccc3OCCO)[C@@]13C(=O)Nc1ccc(C#CC4(O)CCCCCC4)cc13)CC2`, for which the composite z-score in test [1] came out at 1.1; in test [2], 0.159; in [3], 0.0184; in [5], 0.366; in [6], 1.13; in test [7], 0.368. Besides, the composite z-score amounted to 0.511 in [8]; 0.383 in [9]; 0.275 in test [10]; 1.35 in [11]; 0.246 in test [13]; 0.545 in [14]. In addition, the composite z-score in test [15] is 0.222; in test [16], -0.0685; in test [17], 0.0048; in [18] it was 0.151; in [19], 1.34; in [20] it was 1.56. The z-score is 0.582 (inactive) in test [4] and -2.18 in [12].

`C[n+]1ccc(CCCO)cc1`: the composite z-score was 0.365 in [1]; -0.0442 in [2]; 0.0977 in test [3]; 0.113 in [5]; -0.262 in [6]; -0.455 in test [7]. The composite z-score was 0.0584 in test [8]; 0.457 in [9]; 1.57 in [10]; -0.225 in test [11]; 0.0525 in test [13]; -0.628 in [14]. The composite z-score in test [15] was 0.371; in test [16], -0.0462; in test [17] it was 0.475; in test [18], -0.253; in [19] it was 1.26; in test [20], -0.739. Moreover, the z-score in test [4] was -0.164 (inactive); in test [12], -0.125.

For `C=CC[C@]12N=C(c3ccc(OCCCO)cc3)O[C@H]1c1ccccc1N(C)C2=O`, the composite z-score amounted to 1.24 in test [1]; 0.765 in test [2]; 0.864 in [3]; 0.597 in test [5]; 1.3 in [6]; 0.177 in test [7]. For the same molecule, the composite z-score in test [8] was 0.472; in test [9] it was 0.334; in test [10] it was 1.3; in test [11] it was 0.871; in test [13], 0.0374; in [14] it was 0.287. The composite z-score in test [15] was -0.274; in test [16], 0.0169; in test [17], 0.287; in test [18], 1.99; in test [19] it was 1.41; in [20], 0.707. Moreover, the z-score in test [4] is -1.06 (inactive); in [12], -1.57.

As to `COC1(C)CN(Cc2ccccc2Br)[C@H](/C=C/c2ccccc2)[C@H](Cc2ccccc2)O1` (stereo not given in full), the composite z-score in test [1] is -0.525; in test [2], -0.383; in [3] it was -0.0981; in [5] it was -0.258; in test [6] it was -0.629; in test [7], -0.383. Also, the composite z-score was -0.478 in test [8]; -1.04 in test [9]; -0.19 in [10]; -0.579 in [11]; -0.137 in test [13]; -0.0755 in test [14]. For the same molecule, the composite z-score in test [15] is -0.412; in test [16] it was -0.176; in [17], -0.291; in test [18], -0.169; in test [19] it was -0.631; in test [20] it was -0.0462. For the same molecule, the z-score in test [4] is -0.792 (inactive); in [12], -1.58.

As for `CC(=O)N1Cc2ccccc2C[C@]2(N=C(c3ccc(OCCCO)cc3)O[C@@H]2c2ccccc2)C1=O`, the composite z-score in test [1] came out at 1.55; in test [2], 0.835; in test [3], 1.05; in test [5], 0.897; in [6] it was 1.26; in [7], 0.17. Also, the composite z-score stood at 0.33 in test [8]; 0.275 in test [9]; 0.503 in [10]; 1.1 in test [11]; 0.179 in test [13]; 1.01 in test [14]. Besides, the composite z-score in [15] is 0.446; in test [16] it was -0.13; in [17] it was 0.163; in [18] it was 0.682; in test [19] it was 1.78; in test [20], 1.64. Besides, the values for the z-score in [4] and in [12] were -2.31 (inactive) and -1.56, respectively.
